Assay outcomes (PubChem)
Compounds with a hit are over-represented: about 6.6% of the library has one in this group of screens.
KB-3-1 cytotox: qHTS assay for MDR1-selective chemotherapeutics: Primary screen using the parental adenocarcinoma cell KB-3-1 | Potency, µM (highest dose often 46.1 µM), usual class: cytotoxic | 1.4% of 400,000 active | KB-3-1 viability, CellTiter-Glo ATP luminescence, 72 h; also: % is scaled to controls: 0 for no effect and ±100 for the full control effect; nearly all actives have a fitted effect of over 60% in size
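KB-3-1 parental drug-naive adenocarcinoma cells in DMEM/10% FBS, incubated 72 h at 37 C with pin-transferred compounds across a concentration series. Viability by CellTiter-Glo luminescence; concentration-response curves fitted after normalization.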
HT1080NT lethal: qHTS for induction of synthetic lethality in tumor cells producing 2HG: qHTS for the HT-1080-NT fibrosarcoma cell line; Potency, µM (highest dose often 46.1 µM), for inactives: at the highest dose activity, negative = less viability, most hits filed as cytotoxic; 1.6% of 360,000 active; HT-1080-NT fibrosarcoma viability, CellTiter-Glo ATP luminescence, 48 h;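 also: NT is the 2HG producing partner of a matched IDH1 knockdown line; 0% = DMSO-treated cells and -100% = media-only wells without cells; nearly all actives have a fitted effect of over 55% in size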
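750 cells/well, RPMI + 5% FBS; 2 h settle, compound pin-transfer, 48 h at 37 degrees C. CellTiter-Glo 10 min RT, luminescence. Normalized to DMSO and media-only wells.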
HT1080 IDH1KD tx: qHTS for induction of synthetic lethality in tumor cells producing 2HG: qHTS for the HT-1080-IDH1KD cell line | Potency, µM (top dose mostly 46.1 µM), for the others: at the highest dose activity, negative = toxicity, actives largely listed as cytotoxic | HT-1080 IDH1 knockdown viability, ATP luminescence, 48 h | 2% of 360,000 active;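 also: 0% = DMSO wells and -100% = cell-free medium wells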
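In this qHTS, HT-1080 cells depleted of IDH1 are exposed for 48 h at 37 °C to compound titrations. Toxicity is scored from CellTiter-Glo luminescence, with DMSO as full viability and medium alone as none.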
KB-V1 MDR tox: qHTS assay for MDR1-selective chemotherapeutics: Primary screen using the drug-selected MDR subline cells KB-V1 | KB-V1 MDR cells viability, CellTiter-Glo, 72 h | Potency, µM (doses to about 46.1 µM), most hits filed as cytotoxic | 3.4% of 400,000 active | AID 1347076, 2019; also: % is scaled to controls: 0 for no effect and ±100 for the full control effect; nearly all actives have a fitted effect of over 60% in size
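In this primary screen, KB-V1 cells overexpressing P-gp are incubated with library compounds (lowest to highest concentration) for 72 h at 37 degrees C before a luminescent ATP viability read.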
TGFb SMAD3 inh: qHTS for Inhibitors of TGF-b | HepG2 CAGA-GFP TGF-b/SMAD3 reporter, GFP fluorescence, 18 h; TGF-beta stimulated, 500 pg/mL final | Potency, µM (titrated, usually from 46.1 µM), without a hit: at the top dose activity, negative = inhibition, hits mostly inhibitors | 1.2% of 410,000 active | AID 588855, 2011; also: % is scaled to controls: 0 for no effect and ±100 for the full control effect; nearly all actives have a fitted effect of over 65% in size
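HEPG2 CAGA-GFP reporter cells (1000/well, DMEM with 1% FBS) received compounds, then recombinant TGF-beta at 500 pg/mL final for 18 hours at 37 degrees C. Per-cell GFP summed per well was normalised to unstimulated and stimulated DMSO controls before curve fitting.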
HepG2 tox: qHTS for Inhibitors of TGF-b: Cytotox Counterscreen | Potency, µM (doses to about 46.1 µM), without a hit: at the top dose activity change, negative = cytotoxicity, usual class: cytotoxic | AID 588856, 2011 | HepG2 CAGA-GFP viability, ATP luminescence, 18 h | 0.76% of 410,000 active
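HepG2 CAGA-GFP cells (1000/well, DMEM with 1% FBS) received compound, then TGF-beta at 500 pg/mL final, and were incubated 18 hours at 37 degrees C. Viability was read by CellTiter-Glo luminescence. Media-only wells were set as complete cell-killing and DMSO as no toxicity.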
Numbers without * were called inactive; i = inactive; ? = inconclusive; nt = no result given; ! = not active in a repeat. Calls follow the shape of the dose curve; as a rule, active = well fitted curve in the direction sought with a large enough effect; inconclusive = small, poorly fitted or top-dose-only effect, or another doubt; inactive = no such curve, though single readings can be large; an effect the other way counts as inactive or inconclusive. Potency is read from the fitted curve at half-maximal effect.

SMILES	KB-3-1 cytotox	HT1080NT lethal	HT1080 IDH1KD tx	KB-V1 MDR tox	TGFb SMAD3 inh	HepG2 tox
O=[N+]([O-])CC(c1ccccc1)c1c[nH]c2ccccc12 (centres undefined)	16.4µM*	?	14.6µM*	?	?	-34.6%
Cc1nn(-c2ccccc2)c2sc(C(=O)Nc3cccc(Br)c3)cc12	?	nt	nt	i	-13.2%	5.9%
Oc1ccccc1/C=N/Nc1nccnc1Cl	?	?	?	i	0.0%	-30.5%
Cc1ccc(C(=O)COC(=O)CCC(=O)Nc2ccc(Oc3ccccc3)cc2)cc1	i	nt	nt	?	-22.2%	-58.3%
Cc1ccc2nc(-c3ccc(NC(=S)NC4CC(C)(C)NC(C)(C)C4)cc3)sc2c1	?	23.1µM*	?	i	?	12.6µM*
COc1ccc(NC(=S)Nc2nc(CC(=O)Nc3ccccc3OC)cs2)cc1	?	3.55µM*	5.01µM*	8.2µM*	?	-29.6%
COc1cc(C2C(C#N)=C(N)Oc3cc(N)ccc32)cc(OC)c1OC (centres undefined)	?	?	0.581µM*	?	-17.7%	-2.0%
Cc1ccc(Cc2cnc(NC(=O)c3ccc4c(c3)CC(c3ccccc3)OC4=O)s2)cc1 (centres undefined)	i	nt	nt	i	-6.9%	-4.4%
CC(=NNC(=S)N1CC2CCC(CC2)C1)c1cnccn1	?	?	?	?	3.16µM*	-48.7%
COc1ccc(Cl)cc1NC(=O)CCCn1c(C)c2cnn(-c3ccccc3)c(=O)c2c1C	i	nt	nt	i	?	-14.6%
CC1=C(C(=O)Nc2ccc(C)c(C)c2)C2(CCCCCC2)OC1=O	i	nt	nt	i	0.0%	-26.8%
O=C(c1ccco1)N1CCN(C(=O)c2sccc2-c2ccccc2)CC1	i	4.6%	-7.5%	11.6µM*	2.1%	2.4%
O=C(NCC(c1cccs1)N1CCOCC1)c1cc(-c2ccc(F)cc2)nc2ccccc12 (centres undefined)	i	-1.0%	-5.8%	20.6µM*	-14.0%	-4.2%
CCOc1ccccc1NC(=O)c1cc2cc(C)ccc2n1C	?	nt	nt	8.2µM*	4.0%	-6.3%
CCOC(=O)c1c(Oc2ccc(C(C)=O)cc2)nnc(-c2ccccc2)c1-c1ccccc1	i	nt	nt	i	?	-4.2%
Nc1nc(Nc2ccccc2)nc(NCc2ccccc2)c1[N+](=O)[O-]	?	?	16.4µM*	?	-19.6%	-13.7%
O=C(CSc1ccccc1C(=O)NCc1ccccc1)NC1CCCCCCC1	i	4.9%	1.2%	3.26µM*	4.0%	0.9%
CCCSC(=S)c1c(C)[nH]n(-c2ccccc2)c1=O	?	?	13µM*	?	0.0%	-57.0%
Cc1cccc2cc(C#N)c(NCCCNS(=O)(=O)c3ccc(Cl)cc3)nc12	?	?	?	9.2µM*	?	-125.6%
O=Cc1ccc(/C=C2\C=Cc3ccccc32)cc1	?	nt	nt	i	3.55µM*	-62.4%
O=C(NCCn1cc(SCc2ccc(F)cc2)c2ccccc21)c1c(F)cccc1F	?	?	-13.4%	18.4µM*!	?	-6.4%
CCC/C=C1/CCCOC(C(=O)NCCOC)(C(F)(F)F)C1 (centres undefined)	nt	nt	nt	nt	-7.2%	-8.4%
O=C(COc1ccc(F)cc1Br)Nc1ccccc1N1CCCC1	i	-4.7%	-7.5%	i	-0.3%	-20.8%
COc1cc(C(C[N+](=O)[O-])c2c(C)[nH]c3ccccc23)cc(OC)c1OC (centres undefined)	?	-18.4%	-19.3%	?	5.4%	-17.7%
O=C(c1nnsc1S(=O)c1ccc(Cl)cc1)N1CCOCC1 (centres undefined)	?	13µM*	?	13µM*	?	-98.0%
SMILES	KB-3-1 cytotox	HT1080NT lethal	HT1080 IDH1KD tx	KB-V1 MDR tox	TGFb SMAD3 inh	HepG2 tox
CC1(Cc2ccccc2OC(F)(F)F)C(=O)Nc2ccc(-c3ccsc3)cc21 (centres undefined)	i	?	-8.0%	i	?	-106.8%
Cc1ccc(C(=O)N2c3nc(-c4ccco4)nn3C3(CCCCC3)[C@@H]3CCCC[C@@H]32)cc1	nt	nt	nt	nt	0.0%	-24.0%
COc1ccc(CC(N)c2csc(NC(=O)Nc3cc(OC)ccc3OC)n2)cc1 (centres undefined)	i	?	?	i	?	-62.9%
Cc1cccc2cc(C#N)c(NCCCn3ccnc3)nc12	i	1.0%	-0.6%	14.6µM*	-14.4%	-0.7%
O=C(C(=O)N1CCCc2ccccc21)N1CCCc2ccccc21	i	-7.4%	16.6%	i	?	-4.8%
COc1ccc([N+](=O)[O-])cc1NC(=O)CSCc1ccccc1	i	-20.5%	-1.9%	i	-6.1%	-23.4%
CCCCN(CC)C(=O)CSc1nc2n[nH]c(C)c2c(=N)n1-c1ccc(CC)cc1	nt	nt	nt	nt	1.41µM*	-69.1%
CCOC(=O)c1c(-c2ccc(C)o2)csc1NC(=S)NC(=O)c1cccs1	?	-20.4%	-27.2%	i	?	-32.3%
CC(c1ccccc1)c1nnc(NC(=O)c2ccc3c(c2)OCO3)s1 (centres undefined)	?	-0.5%	?	14.6µM*	-9.8%	-29.4%
S=C(NCCc1ccccc1)Nc1ccc(Br)cc1	?	6.7%	-4.1%	18.4µM*	?	-37.0%
COC(=O)c1ccc(/C(O)=C(\C#N)c2nc3ccccc3s2)cc1	i	-1.2%	-15.8%	8.2µM*	-5.5%	-38.3%
Clc1nssc1=Nc1ccccc1	i	-2.8%	-0.2%	i	-1.3%	-41.7%
